Test results reported in PubChem BioAssay (NCI).
Compounds without any hit were thinned out: in the full panel of roughly 83,000, 20% have a hit.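 96-well plates, one dose, 48 hours. Percent growth reported; active if below 10.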 The source made the active and inactive calls.

What was measured:
Assay in all cases: NCI-60 one-dose screen, 48 h (100 = growth as untreated, 0 = no growth, -100 = all killed)
Conditions in all cases: 10 µM unless noted
[1] = test system: HCT-15 colon
[2] = test system: HT29 colon
[3] = test system: SNB-75 CNS
[4] = test system: SNB-19 CNS
[5] = test system: U251 CNS
[6] = test system: PC-3 prostate
[7] = test system: SK-MEL-5 melanoma
[8] = test system: UACC-62 melanoma
[9] = test system: SK-MEL-28 melanoma

Measured: growth

COc1ccc(C(=O)/C=C/c2ccc(Oc3nc(Nc4ccc(F)cc4)nc(N(C)C)n3)c(OC)c2)cc1
inactive: [1] 33.8% | [2] 59% | [3] 66.4% | [4] 63.4% | [5] 11.4% | [6] 50.5% | [7] 32.9% | [8] 41% | [9] 76.7%

CN(C)CCn1c2ccccc2c2nc3cc4ccccc4cc3nc21
active: [1] -35.8% | [2] -50.4% | [5] -69.3% | [6] 3.43% | [9] -80.1%
inactive: [3] 43% | [4] 28.9% | [7] 14.6% | [8] 57.2%

NS(=O)(=O)c1ccc(N=Nc2c(O)n(CC(=O)Nc3ccccc3Cl)c3ccccc23)cc1
inactive: [1] 25.1% | [3] 52.8% | [4] 36.9% | [6] 26.1% | [8] 19.7% | [9] 21.2%
active: [2] 7.23% | [5] 6.28% | [7] -1.56%

Cn1cc(-c2nc(N)nnc2-c2c[nH]c3ccc(Br)cc23)c2cccnc21
inactive: [1] 33.2% | [2] 23.1% | [3] 31.3% | [4] 52.7% | [5] 39.5% | [6] 59.9% | [7] 26.3% | [8] 53.9% | [9] 59.9%

CN(C)c1nc(NCCNS(=O)(=O)c2ccc(C(=O)/C=C/c3ccc(Cl)cc3)cc2)nc(Nc2ccc(F)cc2)n1
inactive: [3] 13.9%
active: [1] -84.4% | [2] -97.5% | [4] -5.63% | [5] -99.8% | [6] -65.9% | [7] -64.9% | [8] -56.8% | [9] -85.5%

CC(C)c1ccc2c(N)c(C(=O)Nc3ccc(C(F)(F)F)cn3)sc2n1
active: [7] 5.02%
inactive: [1] 58.7% | [2] 69.5% | [3] 78.6% | [4] 71.5% | [5] 62.9% | [6] 44.7% | [8] 69.7% | [9] 77.3%

CC(=O)Nc1ccc(C(=O)NC(=S)Nc2ccc(S(N)(=O)=O)cc2)cc1
inactive: [1] 106% | [2] 92.6% | [3] 78.1% | [4] 98.4% | [5] 94.2% | [6] 97.9% | [7] 88.3% | [8] 86.9% | [9] 97%

COc1cc2c(c(OC)c1OC)C(=O)CC(c1cccc(NC(=O)c3cc(N)ccc3Cl)c1)O2 (stereo unspecified)
inactive: [1] 22.3% | [2] 79.9% | [3] 43.7% | [4] 77.4% | [5] 65.6% | [6] 47.3% | [7] 35.8% | [8] 61.7% | [9] 56.8%

Cn1cc(-c2nnc(N)nc2-c2c[nH]c3ccc(F)cc23)c2cccnc21
inactive: [1] 28.5% | [2] 16.8% | [3] 24.4% | [4] 52.2% | [5] 37.3% | [6] 63.7% | [7] 20.9% | [8] 36.9% | [9] 63.2%

COc1cc(/C=C/C(=O)c2ccccc2)ccc1Oc1nc(Nc2ccc(F)cc2)nc(N(C)C)n1
inactive: [2] 14.5% | [3] 39.9% | [6] 30.2% | [7] 18.9% | [8] 14.8% | [9] 18%
active: [1] -0.132% | [4] 3.33% | [5] 5.24%

COc1cc(CNC(=O)/C=C/c2ccc3c(c2)OCO3)ccc1OCc1cn(-c2cccc(C(F)(F)F)c2)nn1
active: [5] -32.9% | [6] 0.703% | [8] -29.2% | [9] 5.76%
inactive: [1] 38.2% | [2] 17.6% | [3] 41.1% | [4] 33.1% | [7] 33.2%

COc1cc(C2CC(c3cc(OC)c(OC)c(OC)c3)=NN2C(C)=O)ccc1OCc1ccc(F)cc1 (stereo unspecified)
inactive: [1] 42.5% | [2] 28.1% | [3] 79.5% | [4] 60.9% | [5] 59.9% | [6] 27.7% | [7] 29.7% | [8] 52% | [9] 73.2%

CC1CCCCN1CCCNC(=O)N/C(N)=N/c1nc2ccccc2s1 (stereo unspecified)
active: [1] -13.6% | [2] 3.14% | [3] 4.11% | [7] -96.7% | [8] -84.2% | [9] -97%
inactive: [4] 61.5% | [5] 40.8% | [6] 31.6%

COc1cc2c(c(OC)c1OC)C(=O)CC(c1cccc(NC(=O)c3cc([N+](=O)[O-])ccc3Cl)c1)O2 (stereo unspecified)
active: [1] -0.987%
inactive: [2] 23.2% | [3] 12.9% | [4] 52.6% | [5] 30.7% | [6] 42.7% | [7] 23.3% | [8] 45.2% | [9] 34.1%

COc1cc2oc(-c3cccc(C(=O)Nc4ccc(Cl)cc4)c3)cc(=O)c2c(OCCNC(=O)[C@@H](N)CCC(=O)O)c1OC
inactive: [1] 78% | [2] 50.6% | [3] 86.4% | [4] 93.6% | [5] 87.4% | [6] 79% | [7] 83.6% | [8] 100% | [9] 78.8%

O=C(N=Nc1c(O)[nH]c2ccc(Cl)cc12)c1ccc2nc(-c3ccccc3)[nH]c2c1
inactive: [1] 95.4% | [2] 57.4% | [3] 91.7% | [6] 51.1% | [7] 94.3% | [8] 21.7% | [9] 44.3%
active: [4] -52.5% | [5] -71.3%

COCOc1cc2c(=O)c(C)c(C(=O)N[C@@H](Cc3ccccc3)C(O)C(=O)NCc3ccccc3)oc2cc1OC (stereo partly specified)
inactive: [1] 84.3% | [2] 43.3% | [4] 15.7% | [6] 73.4% | [7] 10.6% | [9] 38.9%
active: [3] 3.85% | [5] -36.6% | [8] -14.8%

COc1cccc(-c2c(C#N)c(-c3ccc(Cl)cc3)nc3n[nH]c(-c4ccc(Cl)cc4)c23)c1
active: [1] 9.74%
inactive: [2] 27.9% | [3] 56.3% | [4] 68.2% | [5] 48.5% | [6] 23.9% | [7] 30.9% | [8] 61.3% | [9] 73.6%

O=C(/C=C/Nc1ccc(Cl)cc1)c1ccc2c(c1)Nc1ccccc1S2
inactive: [1] 67.1% | [2] 28.7% | [5] 31.5% | [6] 29.8% | [7] 71.3% | [8] 32% | [9] 65.9%
active: [3] -24.4% | [4] 9.53%

CCCCc1c(Nn2cnnn2)no[n+]1[O-]
inactive: [1] 32.8% | [2] 59.5% | [3] 48.9% | [4] 72.3% | [5] 51.3% | [6] 58.1% | [7] 80.6% | [8] 52.4% | [9] 73%

S=C(NCCc1ccccc1)Nc1ccc(OCc2nc3ccccc3[nH]2)cc1
inactive: [1] 98% | [2] 108% | [3] 103% | [4] 102% | [5] 99.7% | [6] 105% | [7] 102% | [8] 93.1% | [9] 110%

N#Cc1ccc(/C=N/NC(=O)c2[nH]c3ccc(Br)cc3c2-c2ccccc2)o1
inactive: [4] 34.5% | [6] 13.1% | [8] 15.2% | [9] 27.4%
active: [1] 8.65% | [2] -15.3% | [3] 5.21% | [5] 6.89% | [7] -65.5%

CCN(CC)C(=O)N/C(N)=N/c1nc2ccccc2s1
active: [7] -24.9%
inactive: [1] 54% | [2] 62.5% | [3] 63.9% | [4] 56.5% | [5] 66.9% | [6] 54.9% | [8] 43.7% | [9] 75.4%

O=C(O)c1cccc(-c2ccc(/C=N/NC(=O)c3[nH]c4ccc(Br)cc4c3-c3ccccc3)o2)c1
inactive: [1] 70.4% | [2] 107% | [3] 57.8% | [4] 30.7% | [5] 34.7% | [6] 86.4% | [7] 84.2% | [8] 35.5% | [9] 53.2%

CN(C)CCn1c2ccccc2c2nc3ccc([N+](=O)[O-])cc3nc21
inactive: [3] 47.6% | [6] 19.9%
active: [1] 4.65% | [2] -15.6% | [4] 4.08% | [5] -8.94% | [7] -81% | [8] -25.5% | [9] 8.67%

CSc1ccccc1NC(=O)c1ccc2nnn(/C(C#N)=C/c3ccccn3)c2c1
active: [1] -79.9% | [2] -92.1% | [4] 0.0552% | [5] -90.9% | [6] -71% | [7] -98.9% | [8] -98.8% | [9] -99.2%
inactive: [3] 67.9%

C/C(=N\N=C1/C(=O)Nc2ccccc21)c1ccc2c(c1)Nc1ccccc1S2
inactive: [1] 48.6% | [2] 71.5% | [3] 44% | [4] 64.5% | [5] 60.1% | [6] 63.6% | [7] 42% | [8] 40.5% | [9] 75%

O=C(/C=C/c1cccc(OCc2ccccc2)c1)c1nc2ccccc2[nH]1
active: [1] -75.5% | [2] -45.7% | [5] -65.8%
inactive: [3] 66.8% | [4] 53.6% | [6] 25.9% | [7] 72.1% | [8] 56% | [9] 94.9%

COc1cc(C2CC(c3cc(OC)c(OC)c(OC)c3)=NN2c2ccccc2)ccc1OCc1ccc(C)cc1 (stereo unspecified)
inactive: [1] 86.2% | [2] 85.7% | [3] 84.1% | [4] 91.7% | [5] 96.7% | [6] 92.9% | [7] 92.3% | [8] 78.8% | [9] 103%
